# Laboratory results published in the supplement of paper PMC10849652.
# The full data set covers some 8,800 targets. This sample favours those with a hit. About 0.5% of all pairs of compound and target were hits. A number with no mark means an inactive call.
# Tests used:
# Assay in all cases: log2 fold change, soluble protein after heating vs DMSO (PISA); higher = thermal stabilisation; K562 lysate, 10 uM; active = over 0.2 and 3.5 SD of the protein, either way, in both replicates (recomputed)
# [1] = compound: CCCS(=O)(=O)Nc1ccc(F)c(C(=O)c2c[nH]c3ncc(-c4ccc(Cl)cc4)cc23)c1F [vemurafenib]
# In short: (§1)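 Thermal stability, expressed as log-two fold change relative to solvent controls, is given from duplicates. Crude K562 extract in PBS pH 7.4 with 1 mM MgCl2, at 1 mg/mL protein, was treated with 10 μM compound for 30 min and heated in aliquots for 3 min across 48°C-58°C. After pooling, adjustment to 0.5% NP-40 at 4°C and centrifugation at 21,000xg for 90 min, supernatant protein was measured by TMTpro 16plex LC-MS/MS with channel sums equalised.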
# [2] = compound: CCCS(=O)(=O)Nc1ccc(F)c(C(=O)c2c[nH]c3ncc(Cl)cc23)c1F
# In short: as §1
# [3] = compound: CCN(CCCOc1ccc2c(Nc3cc(CC(=O)Nc4cccc(F)c4)[nH]n3)ncnc2c1)CCOP(=O)(O)O [barasertib]
# In short: as §1
# [4] = compound: CC[C@@H]1C(=O)N(C)c2cnc(Nc3ccc(C(=O)NC4CCN(C)CC4)cc3OC)nc2N1C1CCCC1
# In short: as §1
# [5] = compound: CC[C@@H]1C(=O)N(C)c2cnc(Nc3ccc(C(=O)N[C@H]4CC[C@H](N5CCN(CC6CC6)CC5)CC4)cc3OC)nc2N1C(C)C [volasertib]
# In short: as §1
# [6] = compound: CCn1c(C(=O)N(C2CC2)C2CC2)cc2c3c(ncn3C)c(Nc3cc(C)n(C)n3)nc21
# In short: as §1
# [7] = compound: CCn1cc(-c2ccnc3[nH]c(-c4cccc(CN(C)C)c4)cc23)c(-c2ccc(NC(=O)N(C)C)cc2)n1
# In short: as §1
# [8] = compound: CN1CCC(CNc2ccc3ncc(-c4cccc(OC(F)(F)F)c4)n3n2)CC1
# In short: as §1
# [9] = compound: CN1CCN(CCOc2cc(OC3CCOCC3)c3c(Nc4c(Cl)ccc5c4OCO5)ncnc3c2)CC1 [saracatinib]
# In short: as §1
# [10] = compound: CN1CCN(c2nc(C3=C(c4c[nH]c5ccccc45)C(=O)NC3=O)c3ccccc3n2)CC1 [sotrastaurin]
# In short: as §1
# UniProt O00170, sequence (O00170 whole entry, looked up): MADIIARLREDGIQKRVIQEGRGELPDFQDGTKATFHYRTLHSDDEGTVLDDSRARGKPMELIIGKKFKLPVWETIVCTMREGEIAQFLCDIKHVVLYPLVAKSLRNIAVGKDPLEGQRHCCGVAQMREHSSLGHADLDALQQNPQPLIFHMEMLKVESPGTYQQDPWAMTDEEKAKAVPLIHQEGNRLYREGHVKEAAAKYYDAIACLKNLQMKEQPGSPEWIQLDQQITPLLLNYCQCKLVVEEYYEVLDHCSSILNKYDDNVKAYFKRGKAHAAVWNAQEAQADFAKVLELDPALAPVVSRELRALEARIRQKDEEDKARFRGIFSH
# UniProt Q96GS6, sequence (Q96GS6 whole entry, looked up): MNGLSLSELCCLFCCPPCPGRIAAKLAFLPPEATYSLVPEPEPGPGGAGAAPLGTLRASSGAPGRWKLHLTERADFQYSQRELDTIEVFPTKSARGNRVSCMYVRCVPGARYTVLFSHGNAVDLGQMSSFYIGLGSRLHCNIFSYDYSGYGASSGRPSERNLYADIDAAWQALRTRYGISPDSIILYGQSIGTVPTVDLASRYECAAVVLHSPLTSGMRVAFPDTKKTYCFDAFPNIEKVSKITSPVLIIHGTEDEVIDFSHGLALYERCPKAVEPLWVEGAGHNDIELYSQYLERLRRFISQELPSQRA
# UniProt Q15067, sequence (Q15067 whole entry, looked up): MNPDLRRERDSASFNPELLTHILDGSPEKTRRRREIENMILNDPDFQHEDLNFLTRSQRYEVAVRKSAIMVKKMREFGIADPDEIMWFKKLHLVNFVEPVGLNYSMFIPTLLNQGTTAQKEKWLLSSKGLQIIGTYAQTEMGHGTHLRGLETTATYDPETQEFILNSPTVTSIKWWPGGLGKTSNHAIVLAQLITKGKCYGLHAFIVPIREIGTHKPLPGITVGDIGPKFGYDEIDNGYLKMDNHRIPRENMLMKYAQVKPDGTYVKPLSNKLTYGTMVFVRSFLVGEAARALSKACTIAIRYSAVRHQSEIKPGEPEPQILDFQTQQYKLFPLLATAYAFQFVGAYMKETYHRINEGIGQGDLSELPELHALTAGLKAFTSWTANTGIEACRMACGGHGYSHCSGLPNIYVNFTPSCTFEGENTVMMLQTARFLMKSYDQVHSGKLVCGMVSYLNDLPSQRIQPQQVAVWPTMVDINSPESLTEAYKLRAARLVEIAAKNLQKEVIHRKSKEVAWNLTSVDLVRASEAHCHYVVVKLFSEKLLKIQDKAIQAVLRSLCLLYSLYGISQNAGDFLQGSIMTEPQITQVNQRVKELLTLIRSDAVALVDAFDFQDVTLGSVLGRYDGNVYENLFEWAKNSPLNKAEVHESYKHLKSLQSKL
# UniProt P31749, sequence (P31749 whole entry, looked up): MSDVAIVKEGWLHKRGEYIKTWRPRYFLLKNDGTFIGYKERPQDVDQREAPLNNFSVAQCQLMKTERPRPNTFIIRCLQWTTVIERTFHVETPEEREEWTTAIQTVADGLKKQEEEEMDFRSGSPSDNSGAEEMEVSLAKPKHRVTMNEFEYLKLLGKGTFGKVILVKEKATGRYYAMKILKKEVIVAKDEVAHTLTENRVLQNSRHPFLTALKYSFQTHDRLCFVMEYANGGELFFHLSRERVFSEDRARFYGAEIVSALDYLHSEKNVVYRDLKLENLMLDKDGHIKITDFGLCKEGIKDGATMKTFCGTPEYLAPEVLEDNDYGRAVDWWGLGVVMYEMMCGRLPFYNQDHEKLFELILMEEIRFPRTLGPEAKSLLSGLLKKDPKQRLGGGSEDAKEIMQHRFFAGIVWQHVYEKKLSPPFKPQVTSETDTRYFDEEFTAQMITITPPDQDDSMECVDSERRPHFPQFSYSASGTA
# UniProt Q9UH62, sequence (Q9UH62 whole entry, looked up): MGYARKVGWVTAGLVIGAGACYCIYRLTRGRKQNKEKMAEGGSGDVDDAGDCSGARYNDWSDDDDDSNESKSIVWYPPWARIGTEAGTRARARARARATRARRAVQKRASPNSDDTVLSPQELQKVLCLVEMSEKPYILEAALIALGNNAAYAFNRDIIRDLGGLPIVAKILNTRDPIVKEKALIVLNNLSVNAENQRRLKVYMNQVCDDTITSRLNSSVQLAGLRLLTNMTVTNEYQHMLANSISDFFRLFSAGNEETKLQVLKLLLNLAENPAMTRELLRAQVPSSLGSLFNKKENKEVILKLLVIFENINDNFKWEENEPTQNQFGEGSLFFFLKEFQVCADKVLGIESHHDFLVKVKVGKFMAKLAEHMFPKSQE
# UniProt O14617, sequence (O14617 whole entry, looked up): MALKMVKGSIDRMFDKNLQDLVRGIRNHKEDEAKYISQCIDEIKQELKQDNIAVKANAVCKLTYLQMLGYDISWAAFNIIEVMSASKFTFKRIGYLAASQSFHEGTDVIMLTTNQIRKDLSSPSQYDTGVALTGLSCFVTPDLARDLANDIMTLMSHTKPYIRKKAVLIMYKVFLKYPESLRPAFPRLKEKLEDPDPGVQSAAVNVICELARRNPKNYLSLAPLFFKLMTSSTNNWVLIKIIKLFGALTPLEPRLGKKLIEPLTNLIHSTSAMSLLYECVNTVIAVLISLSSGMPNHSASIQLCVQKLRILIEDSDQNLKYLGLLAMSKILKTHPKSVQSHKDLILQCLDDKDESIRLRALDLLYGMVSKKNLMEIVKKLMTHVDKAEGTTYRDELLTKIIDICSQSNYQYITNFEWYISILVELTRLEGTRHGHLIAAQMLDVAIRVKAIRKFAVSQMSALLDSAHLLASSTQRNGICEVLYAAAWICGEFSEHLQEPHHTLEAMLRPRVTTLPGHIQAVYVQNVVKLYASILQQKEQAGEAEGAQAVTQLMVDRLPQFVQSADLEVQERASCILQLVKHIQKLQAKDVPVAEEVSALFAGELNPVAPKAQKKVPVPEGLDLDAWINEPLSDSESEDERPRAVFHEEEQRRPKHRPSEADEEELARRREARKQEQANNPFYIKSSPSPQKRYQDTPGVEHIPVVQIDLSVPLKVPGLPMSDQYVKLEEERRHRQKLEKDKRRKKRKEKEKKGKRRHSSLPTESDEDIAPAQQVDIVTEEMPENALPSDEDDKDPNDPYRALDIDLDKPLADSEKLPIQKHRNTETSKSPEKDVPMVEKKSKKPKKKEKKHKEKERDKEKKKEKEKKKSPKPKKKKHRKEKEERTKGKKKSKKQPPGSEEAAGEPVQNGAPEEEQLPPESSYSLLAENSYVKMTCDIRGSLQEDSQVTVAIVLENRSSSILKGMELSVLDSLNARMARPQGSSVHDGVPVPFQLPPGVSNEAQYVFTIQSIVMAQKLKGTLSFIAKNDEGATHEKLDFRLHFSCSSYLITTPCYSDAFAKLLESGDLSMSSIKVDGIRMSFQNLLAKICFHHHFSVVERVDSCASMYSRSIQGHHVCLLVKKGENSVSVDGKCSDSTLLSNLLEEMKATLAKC
# UniProt P40616, sequence (P40616 whole entry, looked up): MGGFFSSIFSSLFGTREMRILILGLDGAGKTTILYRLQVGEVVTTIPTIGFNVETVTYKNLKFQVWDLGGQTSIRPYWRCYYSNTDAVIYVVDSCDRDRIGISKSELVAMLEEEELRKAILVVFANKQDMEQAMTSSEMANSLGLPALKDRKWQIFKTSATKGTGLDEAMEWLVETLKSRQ
# UniProt P00568, sequence (P00568 whole entry, looked up): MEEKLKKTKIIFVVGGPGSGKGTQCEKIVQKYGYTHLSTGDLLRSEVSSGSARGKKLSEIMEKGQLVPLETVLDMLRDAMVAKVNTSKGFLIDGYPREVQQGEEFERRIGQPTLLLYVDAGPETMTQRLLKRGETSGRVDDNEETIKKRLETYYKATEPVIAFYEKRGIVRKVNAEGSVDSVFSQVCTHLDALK
# UniProt Q9BVK2, sequence (Q9BVK2 whole entry, looked up): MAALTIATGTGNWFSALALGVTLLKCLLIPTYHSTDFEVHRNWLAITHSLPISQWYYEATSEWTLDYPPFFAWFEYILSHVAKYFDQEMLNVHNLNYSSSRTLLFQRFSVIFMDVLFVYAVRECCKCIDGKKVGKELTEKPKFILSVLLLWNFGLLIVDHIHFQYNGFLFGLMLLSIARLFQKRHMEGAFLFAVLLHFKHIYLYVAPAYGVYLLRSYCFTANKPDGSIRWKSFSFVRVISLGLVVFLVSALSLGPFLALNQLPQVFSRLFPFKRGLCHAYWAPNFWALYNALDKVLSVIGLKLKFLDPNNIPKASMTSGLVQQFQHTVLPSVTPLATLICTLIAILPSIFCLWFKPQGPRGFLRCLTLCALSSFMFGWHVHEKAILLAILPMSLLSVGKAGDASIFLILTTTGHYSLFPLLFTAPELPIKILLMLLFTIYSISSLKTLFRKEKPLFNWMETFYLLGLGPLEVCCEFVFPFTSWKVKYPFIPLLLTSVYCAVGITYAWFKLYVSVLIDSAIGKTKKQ
# UniProt Q92685, sequence (Q92685 whole entry, looked up): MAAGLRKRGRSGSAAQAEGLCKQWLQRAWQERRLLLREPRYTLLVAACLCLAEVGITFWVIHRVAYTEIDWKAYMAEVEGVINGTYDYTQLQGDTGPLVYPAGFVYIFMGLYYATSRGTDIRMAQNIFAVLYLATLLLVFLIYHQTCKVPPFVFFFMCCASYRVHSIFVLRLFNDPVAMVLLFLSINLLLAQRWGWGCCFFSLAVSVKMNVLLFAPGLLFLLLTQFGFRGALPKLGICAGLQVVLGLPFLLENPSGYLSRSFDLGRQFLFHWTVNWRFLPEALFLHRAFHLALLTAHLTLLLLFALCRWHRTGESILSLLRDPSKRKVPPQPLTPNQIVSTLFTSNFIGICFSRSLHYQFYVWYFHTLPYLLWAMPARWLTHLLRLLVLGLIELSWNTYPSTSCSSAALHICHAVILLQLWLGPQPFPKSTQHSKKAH
Target,log2 fold change [1],log2 fold change [2],log2 fold change [3],log2 fold change [4],log2 fold change [5],log2 fold change [6],log2 fold change [7],log2 fold change [8],log2 fold change [9],log2 fold change [10]
ACOX1 isoform 2 (UniProt Q15067),0.017,0.003,-0.029,0.015,0.053,-0.026,-0.038,0.1,-0.014,0.004
AKR1B1 (UniProt P15121),0.006,0.024,0.02,0.072,-0.015,0.008,-0.054,0.116,0.065,-0.012
ACLY (UniProt P53396),0.017,0.01,-0.003,-0.035,-0.031,-0.003,-0.049,0.026,-0.007,0.016
ARL1 (UniProt P40616),0.046,0.007,-0.031,0.03,-0.066,-0.04,-0.101,-0.005,-0.005,0.042
ABHD17A isoform 2 (UniProt Q96GS6),-0.007,-0.08,0.007,0.036,0.012,0.022,0.001,0.013,-0.027,-0.05
ASPH (UniProt Q12797),0.009,0.009,-0.001,0.03,0.002,-0.018,0.011,-0.024,0.055,0.01
ARMCX3 (UniProt Q9UH62),-0.024,0.027,0.102,-0.033,-0.045,0.021,-0.01,-0.049,0.012,0.016
ARHGAP21 (UniProt Q5T5U3),0.107,0.073,0.061,-0.01,-0.027,0.037,0.043,-0.202,0.034,0.023
AK1 (UniProt P00568),0.01,-0.036,-0.012,-0.027,0.021,0.017,0.332 (active),-0.135,-0.012,-0.024
AIP (UniProt O00170),-0.002,0.015,-0.004,0.017,-0.004,-0.022,0.514 (active),-0.019,-0.015,0.007
AKT1 (UniProt P31749),0.071,0.011,-0.023,-0.019,-0.026,-0.031,-0.068,0.055,0.055,0.051
ALG3 (UniProt Q92685),0.084,-0.011,0.031,0.012,0.01,0.032,-0.371,0.06,0.068,0.029
ALG8 (UniProt Q9BVK2),-0.038,-0.013,0,-0.084,0.034,0.045,-0.316 (active),0.001,0.005,0.038
AP3D1 isoform 5 (UniProt O14617),-0.001,-0.002,0.036,-0.004,0,0.002,-0.08,0.034,0.001,0.013
